Experimental data: PubChem BioAssay (Tox21)
Values joined by “and” are separate entries in the source; they are usually repeats but may differ in a detail not shown here. Identical values can stand only once. Results filed as inconclusive are left out. Entries that show only a call come without a potency. Where a structure was tested more than once in an assay, its records may differ in their call. Active and inactive are the calls of the source. Unless noted, the call rests on the fitted dose curve.

Columns and labels:
[1] = Nuclear factor erythroid 2-related factor 2/antioxidant responsive element (Nrf2/ARE) small molecule agonists: qHTS cell viability counter screen in human keratinocytes (AID 1919968; active means well fitted curve in the direction sought with a large enough effect in the repeat runs; an effect the other way counts as inactive or inconclusive; further: nearly all actives have a fitted effect of over 55% in size; further: potency means the concentration at half of the fitted maximal effect)
Outline: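 Parallel cytotoxicity read: KeratinoSens HaCaT cells, compound treatment 23 h, viability by CellTiter-Fluor fluorescence 1 h post-reagent.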

[2] = Nuclear factor erythroid 2-related factor 2/antioxidant responsive element (Nrf2/ARE) small molecule agonists: luciferase reporter gene qHTS assay in human keratinocytes (AID 1919969); further: nearly all actives have a fitted effect of over 35% in size; further: potency means the concentration at half of the fitted maximal effect
[3] = molecular target: Gonadotropin-releasing hormone receptor (Homo sapiens) (UniProt P30968); experiment: Human gonadotropin-releasing hormone receptor (GnRHR) small molecule agonists, calcium flux assay in GnRHR-HEK293 cells (AID 1920063); further: nearly all actives have a fitted effect of over 35% in size
Outline: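 Calcium flux, agonist mode, human GnRHR stably integrated in HEK293; dye 1 h at 37 C before compound; Ex/Em=480/540 kinetic read, 3 min; 15 concentrations, triplicate.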

[4] = molecular target: KiSS-1 receptor (Homo sapiens) (UniProt Q969F8); experiment: Human kisspeptin (KISS1R) small molecule agonists, calcium flux assay in KISS1R-HEK293 cells (AID 1920064; active means well fitted curve in the direction sought with a large enough effect in the repeat runs; an effect the other way counts as inactive or inconclusive)
Outline: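 Triplicate 15-concentration series were applied to dye-loaded human KISS1R HEK293 cells, and agonist-evoked calcium fluorescence was captured for 3 min.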

[5] = G protein-coupled receptor (GPCR) small molecule agonists, calcium flux assay: HEK293 wild type cell line counter screen (AID 1920065)
Outline: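 Non-specific calcium responders were flagged by adding DMSO-dissolved compounds to dye-loaded cells and reading 480/540 nm fluorescence each second for 3 min; ATP served as positive control.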

[6] = p53 small molecule agonists, cell-based qHTS assay with human liver microsomes (AID 1963577);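 further: p53 response element beta-lactamase reporter cells with liver microsomes plus NADPH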
Outline: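 16 h, 37 C exposure of p53RE-bla cells to compounds with human liver microsomes and NADPH (0.5 mg/mL final each); detection via LiveBLAzer mixture, 2 h dark at room temperature.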

[7] = p53 small molecule agonists, cell-based qHTS assay with rat liver microsomes (AID 1963578)
Outline: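 With rat liver microsomes and NADPH present (0.5 mg/mL final each), p53RE-bla cells are treated with compound for 16 h at 37 C. LiveBLAzer detection mixture is then applied for 2 h at room temperature in the dark.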

[8] = p53 small molecule agonists, cell-based qHTS assay with human liver microsomes: qHTS cell viability counter screen (AID 1963579); further: nearly all actives have a fitted effect of over 45% in size; further: potency means the concentration at half of the fitted maximal effect
Outline: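 In this multiplexed counter screen, the reporter plates were subsequently treated with CellTiter-Glo so that cell viability, reflected by luminescence, could be recorded for p53RE-bla cells dosed 16 h with compounds under microsomal activation (HLM and NADPH).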

[9] = p53 small molecule agonists, cell-based qHTS assay with rat liver microsomes: qHTS cell viability counter screen (AID 1963580); further: nearly all actives have a fitted effect of over 45% in size; further: potency means the concentration at half of the fitted maximal effect
Outline: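 Rat liver microsome (0.5 mg/mL final) and NADPH (0.5 mg/mL final) co-incubation with compounds for 16 h at 37 C on HCT-116 p53RE-bla cells; cytotoxicity taken from intracellular ATP luminescence.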

[10] = p53 small molecule agonists, cell-based qHTS assay: qHTS cell viability counter screen (AID 1963581); further: nearly all actives have a fitted effect of over 45% in size
Outline: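 Multiplexed with the reporter read, a CellTiter-Glo step (30 min, room temperature) gauges ATP-based viability of HCT-116 p53RE-bla cells after 16 h compound incubation at 37 C.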

[11] = molecular target: 5-hydroxytryptamine receptor 2A (Homo sapiens) (UniProt P28223); experiment: 5-hydroxytryptamine receptor 2A (HTR2A) small molecule antagonists, cell-based qHTS assay (AID 1963586); further: nearly all actives have a fitted effect of over 45% in size
Outline: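 CHO cells stably expressing human HTR2A were plated for 18 h at 37 C, then loaded with calcium dye for 1 h. Compounds were preincubated 5 min at room temperature before DOI (4 nM solution) was added. Kinetic fluorescence was read for 3 min.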

[12] = molecular target: 5-hydroxytryptamine receptor 2A (Homo sapiens) (UniProt P28223); experiment: 5-hydroxytryptamine receptor 2A (HTR2A) small molecule agonists, cell-based qHTS assay (AID 1963587); further: nearly all actives have a fitted effect of over 30% in size; further: potency means the concentration at half of the fitted maximal effect
Outline: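 Kinetic calcium-flux fluorescence (2 min, 1 sec intervals) after compound addition in agonist mode. HTR2A-CHO cells were cultured 18 h, then dye-loaded 1 h at 37 C.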

[13] = molecular target: Muscarinic acetylcholine receptor M1 (Homo sapiens) (UniProt P11229); experiment: Cholinergic receptor muscarinic 1 (CHRM1) small molecule antagonists, cell-based qHTS assay (AID 1963588); further: nearly all actives have a fitted effect of over 40% in size; further: potency means the concentration at half of the fitted maximal effect
Outline: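 Compounds were tested at 15 concentrations in three independent runs. Dye-loaded CHRM1-CHO cells were exposed 5 min at room temperature before stimulation by acetylcholine added at 50nM. Intracellular calcium was read kinetically on FDSS for 3 min.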

[14] = molecular target: Muscarinic acetylcholine receptor M1 (Homo sapiens) (UniProt P11229); experiment: Cholinergic receptor muscarinic 1 (CHRM1) small molecule agonists, cell-based qHTS assay (AID 1963589); further: nearly all actives have a fitted effect of over 35% in size
Outline: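 qHTS, 15-point titration, 3 independent runs: compounds pin-transferred onto dye-loaded CHRM1-CHO cells (human M1), calcium fluorescence followed every second to detect agonism.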

[15] = cAMP Responsive Elements (CRE) small molecule agonists, cell-based qHTS assay (AID 1963590)
Outline: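 Quantitative HTS for CRE agonists: HEK 293T CRE-bla cells, overnight plating, 3 h compound incubation at 37 C/5% CO2, then 2 h room-temperature LiveBLAzer B/G FRET substrate loading.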

[16] = cAMP Responsive Elements (CRE) small molecule antagonists, cell-based qHTS assay (AID 1963591; active means well fitted inhibition curve with a large enough effect in the signal ratio in the repeat runs, not every such curve was filed as active; the % refers to the signal ratio)
Outline: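 Fluorescence intensity from cleaved LiveBLAzer B/G substrate (2 h, room temperature) quantified CRE-bla activity in HEK 293T cells exposed 3 h to compound with 0.25 uM final NKH477.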

[17] = molecular target: Beta-2 adrenergic receptor (Homo sapiens) (UniProt P07550); experiment: Adrenergic beta2 receptor (ADRB2) small molecule antagonists, cell-based qHTS assay (AID 1963592); further: series mostly up to about 92 µM; nearly all actives have a fitted effect of over 50% in size
Outline: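 Assay format: CHO-ADRB2 cells, 18-20hr seeding at 37C/5% CO2, then compound plus 1nM isoproterenol agonist mix for 0.5hr RT. Homogeneous time-resolved fluorescence cAMP detection after 1hr, expressed as 665/615 nm ratio.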

[18] = molecular target: D(2) dopamine receptor (Homo sapiens) (UniProt P14416); experiment: Dopamine D2 receptor (DRD2) small molecule agonists, cell-based qHTS assay (AID 1963594); further: nearly all actives have a fitted effect of over 35% in size
Outline: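 cAMP accumulation in DRD2-HEK293 cells measured by HTRF after 1 h detection; compounds added 10 min before NKH477 (200nM […]) forskolin-analogue stimulation, 30 min at room temperature, with Ro20-1724 present at 0.1 mM final.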

[19] = molecular target: D(2) dopamine receptor (Homo sapiens) (UniProt P14416); experiment: Dopamine D2 receptor (DRD2) small molecule antagonists, cell-based qHTS assay (AID 1963595; active means well fitted inhibition curve with a large enough effect in the signal ratio in the repeat runs, with a control signal flat; the % refers to the signal ratio)
Outline: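 Human DRD2 antagonist qHTS measuring cAMP by HTRF. The cells are exposed to compound for 10 min, then to NKH477 (200 nM) and quinpirole (12 nM) for 30 min at RT, with Ro20-1724 (0.1 mM) present throughout.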

[20] = molecular target: Beta-2 adrenergic receptor (Homo sapiens) (UniProt P07550); experiment: Adrenergic beta2 receptor (ADRB2) small molecule agonists, cell-based qHTS assay (AID 1963593);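 further: CHO cells stably overexpressing human ADRB2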
Outline: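 CHO cells stably over-expressing ADRB2 were plated overnight at 37C, then dosed with compounds plus a stimulation mix containing 100uM IBMX and 25uM Ro-20-1724 for 0.5hr at room temperature. cAMP was measured by HTRF competition, 1hr.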

Chain of KiSS-1 receptor (Homo sapiens) (Q969F8 whole entry, looked up): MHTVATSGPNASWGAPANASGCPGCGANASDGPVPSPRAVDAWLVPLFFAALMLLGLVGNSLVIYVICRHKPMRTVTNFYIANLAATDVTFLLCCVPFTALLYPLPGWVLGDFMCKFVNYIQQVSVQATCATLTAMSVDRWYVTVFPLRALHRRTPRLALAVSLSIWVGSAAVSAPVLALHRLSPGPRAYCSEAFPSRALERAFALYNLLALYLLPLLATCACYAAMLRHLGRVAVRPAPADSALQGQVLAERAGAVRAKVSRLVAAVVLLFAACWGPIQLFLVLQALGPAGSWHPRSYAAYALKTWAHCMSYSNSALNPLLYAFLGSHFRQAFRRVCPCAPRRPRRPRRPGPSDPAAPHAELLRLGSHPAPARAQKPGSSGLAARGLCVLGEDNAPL
Chain of 5-hydroxytryptamine receptor 2A (Homo sapiens) (P28223 whole entry, looked up): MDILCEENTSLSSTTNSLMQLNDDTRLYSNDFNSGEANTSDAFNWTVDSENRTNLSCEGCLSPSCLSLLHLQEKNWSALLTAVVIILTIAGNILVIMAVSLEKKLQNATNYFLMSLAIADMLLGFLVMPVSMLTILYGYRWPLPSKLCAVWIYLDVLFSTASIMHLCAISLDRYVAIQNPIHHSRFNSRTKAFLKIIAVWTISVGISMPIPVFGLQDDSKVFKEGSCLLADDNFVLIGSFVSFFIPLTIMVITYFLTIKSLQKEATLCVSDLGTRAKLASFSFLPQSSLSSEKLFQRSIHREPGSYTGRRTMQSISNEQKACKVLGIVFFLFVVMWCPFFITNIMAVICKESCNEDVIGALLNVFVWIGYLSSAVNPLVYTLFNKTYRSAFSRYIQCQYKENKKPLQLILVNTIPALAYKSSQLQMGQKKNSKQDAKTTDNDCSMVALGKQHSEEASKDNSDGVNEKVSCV
Chain of Muscarinic acetylcholine receptor M1 (Homo sapiens) (P11229 whole entry, looked up): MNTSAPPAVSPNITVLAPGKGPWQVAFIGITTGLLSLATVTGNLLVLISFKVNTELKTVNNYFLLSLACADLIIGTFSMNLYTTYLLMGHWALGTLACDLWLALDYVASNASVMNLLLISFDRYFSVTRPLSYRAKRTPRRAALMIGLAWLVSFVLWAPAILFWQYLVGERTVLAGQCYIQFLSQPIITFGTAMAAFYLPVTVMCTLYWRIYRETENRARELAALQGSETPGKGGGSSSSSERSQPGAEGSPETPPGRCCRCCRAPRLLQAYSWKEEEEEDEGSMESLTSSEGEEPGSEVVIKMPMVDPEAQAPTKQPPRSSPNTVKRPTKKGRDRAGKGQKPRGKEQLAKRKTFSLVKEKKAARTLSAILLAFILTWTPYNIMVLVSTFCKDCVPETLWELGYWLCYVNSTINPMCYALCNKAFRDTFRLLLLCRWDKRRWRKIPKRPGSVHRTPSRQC
Chain of D(2) dopamine receptor (Homo sapiens) (P14416 whole entry, looked up): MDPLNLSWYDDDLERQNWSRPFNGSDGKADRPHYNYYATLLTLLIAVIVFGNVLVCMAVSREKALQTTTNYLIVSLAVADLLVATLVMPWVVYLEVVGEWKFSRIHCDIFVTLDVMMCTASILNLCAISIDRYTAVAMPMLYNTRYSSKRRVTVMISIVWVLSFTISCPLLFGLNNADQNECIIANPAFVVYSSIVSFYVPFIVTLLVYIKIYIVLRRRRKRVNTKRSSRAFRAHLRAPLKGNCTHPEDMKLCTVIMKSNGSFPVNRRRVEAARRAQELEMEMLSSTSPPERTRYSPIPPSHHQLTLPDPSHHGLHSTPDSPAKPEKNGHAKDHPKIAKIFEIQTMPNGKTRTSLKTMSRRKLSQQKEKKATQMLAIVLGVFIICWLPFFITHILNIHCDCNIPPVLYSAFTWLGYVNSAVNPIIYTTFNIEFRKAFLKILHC
Chain of Beta-2 adrenergic receptor (Homo sapiens) (P07550 whole entry, looked up): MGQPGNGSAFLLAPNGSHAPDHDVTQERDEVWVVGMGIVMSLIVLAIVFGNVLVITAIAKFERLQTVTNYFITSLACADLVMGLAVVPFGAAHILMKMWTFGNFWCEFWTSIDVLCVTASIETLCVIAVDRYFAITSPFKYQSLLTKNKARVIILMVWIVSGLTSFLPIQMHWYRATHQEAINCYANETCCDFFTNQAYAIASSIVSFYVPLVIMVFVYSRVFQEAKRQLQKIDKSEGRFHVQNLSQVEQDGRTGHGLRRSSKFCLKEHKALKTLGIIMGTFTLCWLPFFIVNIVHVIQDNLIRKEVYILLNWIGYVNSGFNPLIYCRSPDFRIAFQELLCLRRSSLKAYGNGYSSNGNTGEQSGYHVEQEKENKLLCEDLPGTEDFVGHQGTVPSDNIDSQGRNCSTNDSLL
Chain of Gonadotropin-releasing hormone receptor (Homo sapiens) (P30968 whole entry, looked up): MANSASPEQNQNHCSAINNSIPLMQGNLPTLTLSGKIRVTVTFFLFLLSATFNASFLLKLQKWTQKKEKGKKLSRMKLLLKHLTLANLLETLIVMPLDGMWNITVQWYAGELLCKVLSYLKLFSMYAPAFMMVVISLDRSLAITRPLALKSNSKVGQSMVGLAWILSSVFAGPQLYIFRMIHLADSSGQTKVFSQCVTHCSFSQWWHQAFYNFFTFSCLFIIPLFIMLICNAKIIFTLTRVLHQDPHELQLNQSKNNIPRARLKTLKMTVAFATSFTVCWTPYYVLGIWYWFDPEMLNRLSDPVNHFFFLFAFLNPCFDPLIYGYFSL

SMILES	Potency [1]	Potency [2]	Potency [3]	Potency [4]	Potency [5]	Potency [6]	Potency [7]	Potency [8]	Potency [9]	Potency [10]	Potency [11]	Potency [12]	Potency [13]	Potency [14]	Potency [15]	Potency [16]	Potency [17]	Potency [18]	Potency [19]	Potency [20]
CC(=[OH+])/C=C(/C)[O-].CC(=[OH+])/C=C(\C)[O-].CC(=[OH+])/C=C(\C)[O-].[Fe]	inactive	inactive	inactive	inactive	inactive	inactive	inactive	inactive	inactive	inactive	inactive	inactive	inactive	inactive	inactive	inactive	inactive	inactive	inactive	
O=C(O)C(F)(F)C(F)(F)C(F)(F)C(F)(F)C(F)(F)C(F)(F)C(F)(F)C(F)(F)F	inactive	inactive	inactive	inactive	inactive	inactive	inactive	inactive	inactive	inactive	inactive	inactive	4.21 µM (active)	inactive	inactive	inactive		inactive	inactive	
C=CCOC(Cn1ccnc1)c1ccc(Cl)cc1Cl (stereo unspecified)	43.3 µM (active) and 18.8 µM (active)	15.4 µM (active) and 24.3 µM (active) and 8.41 µM (active)	inactive	inactive	inactive	inactive	inactive	inactive	inactive	inactive			5.96 µM (active) and 18.8 µM (active)	inactive	inactive	inactive	inactive	inactive	inactive	inactive
C[C@]12CCC(=O)C=C1CC[C@@H]1[C@@H]2CC[C@@]2(C)[C@H]1CC[C@]2(C)O	inactive	inactive	inactive	inactive	inactive	inactive	inactive	inactive	inactive	inactive					inactive		inactive	inactive	inactive	inactive
CCBr	inactive	inactive	inactive	inactive	inactive	inactive	inactive	inactive	inactive	inactive	inactive	inactive	inactive	inactive	inactive	inactive	inactive	inactive	inactive	inactive
CC(C)c1cccc(C(C)C)c1O	inactive	inactive	inactive	inactive	inactive	inactive	inactive	inactive	inactive	inactive					inactive	inactive	inactive	inactive	inactive	inactive
CCCCOCC1CO1 (stereo unspecified)	inactive	inactive	inactive	inactive	inactive	inactive	inactive	inactive	inactive	inactive	inactive	inactive	inactive	inactive	inactive	inactive	inactive	inactive	inactive	
Nc1ccc(Cc2ccc(N)cc2)cc1	inactive	inactive	inactive	inactive	inactive	inactive	inactive	inactive	inactive	inactive					inactive	inactive		inactive	inactive	inactive
ClC1C(Cl)C(Cl)C(Cl)C(Cl)C1Cl (stereo unspecified)	inactive	62.4 µM (active) and inactive	inactive	inactive	inactive	inactive	inactive	inactive	inactive	inactive	inactive	inactive and 54.9 µM (active)	inactive	inactive	inactive	inactive	inactive	inactive	inactive	inactive
O=C(O)c1nc(Cl)ccc1Cl	inactive	inactive	inactive	inactive	inactive	inactive	inactive	inactive	inactive	inactive	inactive	inactive		inactive		inactive	inactive	inactive	inactive	inactive
N#Cc1ccc(Cl)cc1	inactive	inactive	inactive	inactive	inactive	inactive	inactive	inactive	inactive	inactive	inactive	inactive	inactive	inactive	inactive	inactive	inactive	inactive	inactive	inactive
Nc1cccnc1	inactive	inactive	inactive	inactive	inactive	inactive	inactive	inactive	inactive	inactive		inactive		inactive	inactive	inactive	inactive	inactive	inactive	
[N-]=[N+]=CC(=O)OC[C@H](N)C(=O)O	inactive	inactive	inactive	inactive	inactive	inactive	inactive	inactive	inactive	inactive					inactive	inactive	inactive	inactive	inactive	inactive
CC1COC2(c3ccccc3Cl)c3cc(Cl)ccc3NC(=O)CN12 (stereo unspecified)	inactive	inactive	inactive	inactive	inactive	inactive	inactive	inactive	inactive	inactive	inactive	inactive	inactive	inactive	inactive	inactive	inactive		inactive	inactive
CCCCCCCCCCn1cc[n+](C)c1	inactive and 61.4 µM (active) and 30.6 µM (active)	inactive	inactive	inactive	inactive	inactive	inactive	46.2 µM (active) and inactive	36.7 µM (active) and inactive	inactive	inactive	inactive		inactive			inactive	inactive	inactive	inactive
C#C[C@]1(O)CC[C@H]2[C@@H]3CCC4=CC(=O)CC[C@]4(C)[C@H]3CC[C@@]21C	inactive	inactive	inactive	inactive	inactive	inactive	inactive	inactive	inactive	inactive					inactive	inactive		inactive	inactive	
